# Measured values published in ChEMBL document CHEMBL3988442, “University of Dundee, Small-Polar-MMV Screening Library” (2021).
# Screen size: about 48,000 compounds; about 13,000 (27%) showed an effect of 50% or more. Some of the results follow.
# Tested on: Wolbachia pipientis
# Experiment: Anti-Wolbachia Cell-Based Screen
# Assay type: functional
# Set-up: scale not given: in the data most compounds retested in dose-response had high values
# Details: 5 µM
row,SMILES,Percent Effect [%]
1,Cc1csc(C2CCCCN2C(=O)COCc2nc(C)no2)n1 (stereo not drawn),-7.815
2,COc1ccc(-c2noc(C(N)CCSC)n2)cc1OC (stereo not drawn),100.4
3,O=C(O)C(F)(F)F.c1nc(COCC2CC2)c2n1CCCN(CC1CC1)C2,-4.563
4,CCCOC1CCCN(C(=O)c2cc(CN(CC)CC)c(CC)o2)C1 (stereo not drawn),92.62
5,Cc1ccc(-c2cc(C(=O)NCCCc3csc(N)n3)[nH]n2)o1,17.13
6,CCN1CCC12CCN(C(=O)c1ccsc1)C2.O=C(O)C(F)(F)F (stereo not drawn),-5.276
7,c1ccc(CCCN2CCOC(Cn3cccn3)C2)cc1 (stereo not drawn),128.6
8,CN(C)CCNC(=O)CNC(=O)N1CCc2c([nH]c3ccc(Cl)cc23)C1,31.1
9,COCC(C)NC(=O)c1cncc(Br)c1 (stereo not drawn),15.5
10,CNC(=O)[C@@H]1[C@H]2CN(Cc3ccoc3)CCN2C[C@H]1c1ccccc1,117.2
11,C[C@H]1C[C@@H]2CCN(C(=O)c3ccncn3)C[C@H]2O1,15.39
12,CN(C)CCOCC1CN(C(=O)c2cscn2)Cc2ccnn2C1 (stereo not drawn),-0.6425
13,Cc1cccc(CN2C[C@@H]3[C@@H](C(=O)NCC(C)C)CCS(=O)(=O)[C@@H]3C2)c1.O=C(O)C(F)(F)F,114
14,CCN1CCCC12CCN(C(=O)c1nccn1C)CC2.O=C(O)C(F)(F)F,-7.491
15,O=C(c1cccc(-n2cccn2)c1)N1CCCOC(CN2CCCC2)C1 (stereo not drawn),2.221
16,O=C1CC2(CCCCC2)CC(=O)N1CC(O)COCc1ccc(Cl)cc1 (stereo not drawn),-11.1
17,CC(C)Nc1nc(O)cc(C2CC(=O)N(C3CCCCC3)C2)n1 (stereo not drawn),137.6
18,CCN(CC1CCCCO1)C(=O)CCNC(=O)c1ccccc1F (stereo not drawn),0.5335
19,COCCN1C(=O)CC(c2cccnc2)C12CCN(C)CC2 (stereo not drawn),113.4
20,COCCOc1ccnc(-c2noc([C@@H]3CCCN3CC3CC3)n2)c1,-13.12
21,Cc1ccccc1C(CC(=O)N1CCc2sccc2C1)NC(N)=O (stereo not drawn),98.58
22,CCSc1cc(C(=O)N(C(C)C)C2CC2)ccn1,-12.03
23,Cc1ccc2cc(C(=O)N3CCCCC3c3nc[nH]n3)ccc2n1 (stereo not drawn),-6.785
24,C[C@]1(O)CCN(Cc2c[nH]cn2)C[C@@H]1Oc1cccc(F)c1,125.6
25,O=C(O)C(F)(F)F.c1ccc(C[C@H]2CN(Cc3nccs3)CC[C@@H]2OCC2CC2)cc1,-18.04
26,Cc1noc(C)c1CNC(=O)Nc1ccc(N2CCOC(C)C2)cc1 (stereo not drawn),95.8

row,SMILES,Percent Effect [%]
1,Cc1cccc(C)c1OCCNC(=O)NC(C)c1nncn1C (stereo not drawn),5.116
2,O=C(c1nnn(-c2ccc(C(F)(F)F)cc2)n1)N1CC(O)C1,9.515
3,O=C(NCC1CCOC1)c1csc(-c2cccc(Cl)c2)n1 (stereo not drawn),7.495
4,c1coc(-c2nc(CN3CCOC(Cn4cccn4)C3)cs2)c1 (stereo not drawn),16.31
5,COc1ccc(C)cc1C(=O)N1CCCC(n2cncn2)C1 (stereo not drawn),125.6
6,Cc1nc(N(C)CCCc2nccn2C)c2nc(C)oc2n1,-2.669
7,CCSc1ncccc1C(=O)NCc1ccc(N(C)C)cc1,103
8,c1cnn(CC2CCCCN2c2ncnc3sccc23)c1 (stereo not drawn),-1.869
9,O=C(Cc1ccc2c(c1)CCO2)Nc1cccnc1-n1cncn1,-24.6
10,O=C(c1cccs1)N1CCCn2c(nc(CN3CCCC3)cc2=O)C1,-6.505
11,COCCn1ccc(=O)c(OCC(=O)Nc2ccccc2)c1C,9.271
12,COC(=O)N1CCCCC1C(=O)N1CCCN(c2ccnc(C)c2)CC1 (stereo not drawn),2.606
13,Cc1ccc(F)c(OC2CCCN(c3cnn(C)c3)C2=O)c1 (stereo not drawn),-6.274
14,O=c1c(C(F)(F)F)cccn1Cc1nnc(-c2cccnc2)o1,-24.3
15,N#CCCNC(=O)CN1CC(n2cccn2)C1,139.2
16,CCN(C)C(=O)CCC(=O)c1cccs1,14.3
17,COc1ccc(-c2cn(CCn3c(C)cc(C)nc3=O)nn2)cn1,13.66
18,COCC(=O)N1CC[C@@H]2O[C@H](COCc3csc(C)n3)CC[C@@H]21,4.421
19,FC(F)Sc1ccc(NCc2nnc(C3CC3)o2)cc1,-0.3922
20,Cc1ccccc1CN1CCC2(COCc3cnc(N(C)C)nc32)C1.O=C(O)C(F)(F)F (stereo not drawn),-3.264
21,CC(=O)N1CCC(n2ccc(-c3cnc(N4CCOCC4)nc3)n2)CC1,94.2
22,CCc1nnsc1C(=O)NCCCC(CC)(CC)C1OCCO1,-13.99
23,COc1ccc(F)cc1C(C)NC(=O)c1nnc(C)s1 (stereo not drawn),1.178
24,COCc1cccc(NC(C)C(=O)N(C)Cc2ccccc2)c1 (stereo not drawn),-9.622
25,CC(C)Sc1ncccc1C(=O)NCc1ccc(O)cc1,102.9
26,CCOC(=O)C1CCN(C(=O)c2cnn(-c3ccccc3F)c2N)CC1,125.9

row,SMILES,Percent Effect [%]
1,N#Cc1ccc(SCCOCCO)c(Cl)c1,-25.21
2,COCCN1CC(=O)N2CC[C@@H](O)C[C@H]2C1=O,111.7
3,Br.Cn1cc(CN2CCC(c3cc(COc4cccc(Cl)c4)[nH]n3)C2)cn1 (stereo not drawn),108.1
4,CCc1ccc(C(COC)NC(=O)c2ccc(O)nc2)o1 (stereo not drawn),-6.31
5,CC(C)C(NC(=O)Nc1ccc(F)cc1)C(=O)N(C)C (stereo not drawn),92.8
6,Cc1ccnn1CC(=O)N1CCCN(C2Cc3ccccc3C2)CC1,-5.068
7,CC(Cn1ccnc1)NC(=O)NCCNC(=O)C(C)C (stereo not drawn),-18.32
8,CC1(C)CNC(=O)c2nc(CCN3CCCCC3CO)[nH]c2C1 (stereo not drawn),-22.93
9,CNS(=O)(=O)CC(=O)N(Cc1c(F)cccc1F)C1CCCC1,-5.167
10,COc1ccc(Br)c(C(=O)NCCNc2ccc(C(F)(F)F)cn2)c1,2.511
11,CSc1ncc(C(=O)N2C[C@@H](NC(C)=O)[C@H](c3ccc(C)cc3)C2)cn1,-0.9583
12,CC(C)(C)n1ncc2c(=O)[nH]c(N3CCN(CC(F)F)CC3)nc21,4.311
13,Cc1cc(NCc2cn(C)nc2-c2cccnc2)n(C)n1,80.93
14,Cn1c(C(N)=O)cc2c1CN(C(=O)C1CC(=O)N(C(C)(C)C)C1)CC2 (stereo not drawn),-2.281
15,CC(Cc1ccc2c(c1)OCO2)c1cn(CCc2c[nH]cn2)nn1 (stereo not drawn),-4.802
16,Cc1noc2nc(C3CCN(CC4=CCCOC4)CC3)cc(C(F)F)c12.Cl,-4.292
17,CCn1cc(NC(=O)NCC(O)COc2cccc(F)c2)cn1 (stereo not drawn),-10.6
18,CCC(CO)NC(=O)Cc1ccc(NC(=O)CC2=CCCCC2)cc1 (stereo not drawn),-16.18
19,COc1cccc(N2CCN(Cc3ccc4ccn(C)c4c3)CC2=O)c1,113.3
20,O=C(O)[C@@]12CN(c3cnccn3)C[C@@H]1CN(C1CCOCC1)C2,-13.72
21,Cc1ccc2c(ccn2CC(=O)NC[C@@H]2CCCN3CCCC[C@H]23)c1,4.302
22,CCn1ccnc1CN1CCN(Cc2ccc(C#N)cc2)CC1,-17.04
23,Cc1noc(C)c1C(C)NC(=O)N1CCC(NC(=O)c2ccsc2)CC1 (stereo not drawn),-3.825
24,CCCN(Cc1ccc(OC)nc1)Cc1ccccc1OC,7.541
25,O=C1CN(Cc2cn(C3CCN(C4CSCCSC4)CC3)nn2)CCN1,9.418
26,COc1ccccc1C(O)CNC(=O)NCc1cccnc1OC (stereo not drawn),-5.086

row,SMILES,Percent Effect [%]
1,Cc1cccc2c1cnn2CCC(=O)NCC(=O)N(C)C,14.92
2,CS(=O)(=O)N1CC[C@H]2O[C@H](C(=O)NCCc3ccncc3)CC[C@H]21.O=C(O)C(F)(F)F,-5.225
3,CSCC(=O)N[C@H]1CN(Cc2c(C)noc2C)C[C@@H]1C(C)C,-1.777
4,O=C1CCCN1CCCN1CCCC(Cn2cncn2)C1 (stereo not drawn),2.08
5,Cn1ccnc1C(=O)NC[C@H]1OC[C@@H]2CCN(S(C)(=O)=O)C[C@@H]21,-43.59
6,COCCCC1(CO)CCCN(CCOC)C1 (stereo not drawn),5.578
7,O=C(Nc1cnc(C2CC2)nc1)N1CCCC1,-9.25
8,CO[C@@H]1CC[C@@H](N(C)C(=O)c2cn3cc(C)ccc3n2)[C@H]1O,56.83
9,Cc1cccc(CN2CCN(c3nc(CO)cs3)CC2)c1,-5.528
10,Cc1ccc(OCC(O)CN(C)CC(=O)NC(C)C)c(C)c1 (stereo not drawn),0.9379
11,NC(=O)N1CCCC(C(=O)NCc2ccccc2OC(F)(F)F)C1 (stereo not drawn),21.92
12,CN(Cc1ccccc1)C(=O)CCN1CCC2(CC1)[C@H](O)C[C@@H]2O,-5.462
13,c1ncc(-c2cn(CCSc3cnn[nH]3)nn2)cn1,-12.65
14,O=C(C1CCOCC1)N(CCc1ccccc1)C1CCOC1 (stereo not drawn),-13.84
15,CCc1nc(C)ncc1C(=O)N1CCCC(n2nc(C)nc2C)C1 (stereo not drawn),-5.056
16,CC(NC(=O)NCCOc1ccc(Cl)cc1)c1nncn1C (stereo not drawn),7.354
17,c1csc(-c2nnc(CSCCN3CCOCC3)o2)c1,0.2217
18,CCCSc1ncc(Cl)c(C(=O)NC(CCSC)C(=O)O)n1 (stereo not drawn),125.3
19,O=C(C1CCOCC1)N1CC[C@@H](O)[C@@H]1Cc1ccncc1,93.36
20,CS(=O)(=O)N1CCC2(CC1)CN(CC1CCOC1)c1ccccc12.O=C(O)C(F)(F)F (stereo not drawn),90.82
21,O=C(Nc1cccs1)N(CCO)CCOCC(F)(F)F,5.099
22,CCc1nnc(CN(CC)C(=O)C(C)n2ccnc2C(C)C)o1 (stereo not drawn),83.87
23,COc1ccc2c(C)c(C(=O)N3CCC(NC(C)=O)C3)oc2c1 (stereo not drawn),4.828
24,CCc1ncc(-c2nccn2-c2cccc(CC(=O)O)c2)cn1,-3.277
25,CC(C)Cc1noc(CN2CCN(C(=O)c3cccc(F)c3)CC2)n1,1.261
